Results taken from PubChem BioAssay (NCI).
This is part of a sample that, as a whole, favours compounds with a hit. Of some 83,000 tested, about 20% had one in any assay.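 Results are percent growth after 48 hours of single-concentration exposure. 100 means growth as in untreated cells, lower positive values show inhibition; negative values down to -100 show cell death.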 Unmarked numbers belong to inactive results. Active and inactive are the calls of the source. How the source made its calls: active means growth percent below 10; inactive means the rest.

What was measured:
Assay in all cases: NCI-60 one-dose screen, 48 h (100 = growth as untreated, 0 = no growth, -100 = all killed)
K-562 leukemia = conditions: 10 µM unless noted
MALME-3M melanoma = conditions: 10 µM unless noted
MDA-MB-231 breast = conditions: 10 µM unless noted
RXF 393 renal = conditions: 10 µM unless noted
SF-268 CNS = conditions: 10 µM unless noted
SF-295 CNS = conditions: 10 µM unless noted
SF-539 CNS = conditions: 10 µM unless noted
UACC-257 melanoma = conditions: 10 µM unless noted
M14 melanoma = conditions: 10 µM unless noted
HCT-15 colon = conditions: 10 µM unless noted
SNB-75 CNS = conditions: 10 µM unless noted
SNB-19 CNS = conditions: 10 µM unless noted
U251 CNS = conditions: 10 µM unless noted
PC-3 prostate = conditions: 10 µM unless noted
UACC-62 melanoma = conditions: 10 µM unless noted
SK-MEL-28 melanoma = conditions: 10 µM
SK-MEL-2 melanoma = conditions: 10 µM unless noted
HT29 colon = conditions: 10 µM unless noted
SK-MEL-5 melanoma = conditions: 10 µM unless noted
LOX IMVI melanoma = conditions: 10 µM unless noted

Structure (SMILES) | growth (K-562 leukemia) | growth (MALME-3M melanoma) | growth (MDA-MB-231 breast) | growth (RXF 393 renal) | growth (SF-268 CNS) | growth (SF-295 CNS) | growth (SF-539 CNS) | growth (UACC-257 melanoma) | growth (M14 melanoma) | growth (HCT-15 colon) | growth (SNB-75 CNS) | growth (SNB-19 CNS) | growth (U251 CNS) | growth (PC-3 prostate) | growth (UACC-62 melanoma) | growth (SK-MEL-28 melanoma) | growth (SK-MEL-2 melanoma) | growth (HT29 colon) | growth (SK-MEL-5 melanoma) | growth (LOX IMVI melanoma)
O=c1oc2ccc(F)cc2c(=O)n1-c1ccc(Cl)cc1F | 7.39% (active) | -19.6% (active) | -17.2% (active) | -2.79% (active) | 12.7% | -28.5% (active) | 4.31% (active) | -17.4% (active) | 5.11% (active) | 7.49% (active) | -13.6% (active) | 16.1% | 2.3% (active) | 0.0571% (active) | -8.7% (active) | 14.7% | -28.7% (active) |  |  | 
Nc1ccc(-c2ccc(-c3ccccc3N)c3[nH]c4ccccc4c23)cc1 | 13.4% | 36.8% | 36.2% | 24.5% | 39.5% | 22.2% | 28% | 33.2% | 6.58% (active) |  | 28.4% | 39% | 35.4% | 24.9% | 25.4% | 51% | 19.5% | 13.9% | 6.03% (active) | 27.7%
CC[C@@H](C)[C@H](NC(=O)Cn1cc(CNC(=O)[C@@H](NC(=O)OCc2ccccc2)C(C)C)nn1)C(=O)O | 104% | 105% | 99.4% | 104% | 114% | 94.1% | 105% | 101% | 107% | 111% | 101% | 106% | 104% | 97.2% | 100% |  | 110% |  | 102% | 99.7%
CCN1C(=O)N(CC)C2Nn3c(s/c(=C\c4ccccc4F)c3=O)=NC21 (configuration not stated) | 15.9% | 78.4% | 35.1% | 36.7% | 54.9% | 14.9% | 11.6% | 65.2% | 23.3% |  | 55.1% | 45.5% | 26.1% | 39.6% | 36.7% | 54.2% | 52.8% | 17.4% | 33.9% | 44.3%
Fc1ccc(Oc2ccc(Nc3ncnc4onc(-c5ccccc5)c34)cc2)cc1 | 113% | 93.2% | 70.7% | 115% | 83% | 99.7% | 90.1% | 88.3% | 104% | 103% | 86.4% | 94% | 91.4% | 101% | 92.1% | 110% | 112% |  | 100% | 95.8%
